GDH-TPI counter-1 = inhibits GDH-TPI coupling enzymes, artifact for Mtb FBA screen; GDH-TPI coupled enzyme counterscreen, NADH absorbance; inhibition, % at 4.8 µM; hit rate 1.2% among 360,000; in the data active = inhibition above about 30%;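 note: 0% = DMSO wells and 100% = wells lacking the enzyme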
BoNT F protease = blocks Botulinum neurotoxin F light chain protease; Multiplex microsphere protease cleavage assay, flow cytometry; inhibition, % at 10 µM; hit rate 0.22% among 360,000; in the data active = inhibition above about 35%, passing the limit was not always enough; inconclusive = no clear call, values can overlap the other calls; note: plate controls were buffer without enzyme for full effect and enzyme alone for no effect
BoNT A protease = inhibitors of Botulinum neurotoxin A light chain protease; multiplex microsphere protease substrate cleavage, flow cytometry; inhibition, % at 10 µM; hit rate 0.17% among 360,000; note: plate controls were buffer without enzyme for full effect and enzyme alone for no effect
Anthrax LF prot = blocks Bacillus anthracis lethal factor protease; AID 588501; P15917; multiplex microsphere protease cleavage assay, LF; hit rate 0.12% among 360,000; inhibition, % at 10 µM; note: plate controls were buffer without enzyme for full effect and enzyme alone for no effect
Target sequence (P15917 whole entry, looked up): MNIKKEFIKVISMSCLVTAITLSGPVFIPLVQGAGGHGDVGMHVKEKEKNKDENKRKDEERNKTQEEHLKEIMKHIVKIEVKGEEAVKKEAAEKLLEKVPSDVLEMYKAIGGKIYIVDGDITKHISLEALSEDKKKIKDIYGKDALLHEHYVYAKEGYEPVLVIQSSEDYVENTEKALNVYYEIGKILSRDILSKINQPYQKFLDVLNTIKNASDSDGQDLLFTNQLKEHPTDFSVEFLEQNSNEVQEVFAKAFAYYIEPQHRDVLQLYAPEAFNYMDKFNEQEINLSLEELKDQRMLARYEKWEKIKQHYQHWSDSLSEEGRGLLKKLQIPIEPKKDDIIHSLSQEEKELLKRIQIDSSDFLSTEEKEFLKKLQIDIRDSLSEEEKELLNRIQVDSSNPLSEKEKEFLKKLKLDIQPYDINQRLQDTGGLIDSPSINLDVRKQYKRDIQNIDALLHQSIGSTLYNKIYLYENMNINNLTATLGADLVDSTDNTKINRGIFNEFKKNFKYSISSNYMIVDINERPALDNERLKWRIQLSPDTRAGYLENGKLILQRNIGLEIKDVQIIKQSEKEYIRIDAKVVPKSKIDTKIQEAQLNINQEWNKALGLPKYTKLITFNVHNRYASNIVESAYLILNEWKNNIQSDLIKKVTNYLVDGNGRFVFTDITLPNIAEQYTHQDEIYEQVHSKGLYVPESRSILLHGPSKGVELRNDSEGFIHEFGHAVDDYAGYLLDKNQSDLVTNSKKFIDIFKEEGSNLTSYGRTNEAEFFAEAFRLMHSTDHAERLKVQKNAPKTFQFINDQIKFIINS
Mtb FBA inh = Mtb fructose-bisphosphate aldolase inhibition; purified M. tuberculosis FBA, fluorescence read-out; inhibition, % at 1 µM; P9WQA3; hit rate 2.3% among 360,000; in the data active = inhibition above about 27%;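 note: 0% = vehicle and 100% = reference inhibitor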
Bead autofluor = counter-screen for toxin protease inhibitors: compound fluorescence; compound autofluorescence counterscreen, microsphere flow cytometry; active compounds read high; fluorescence intensity (concentration not given with the values); hit rate 3.1% among 360,000; in the data active = fluorescence intensity above about 16000; inconclusive = no clear call, values can overlap the other calls
Mtb FBA confirm = confirmation of M. tuberculosis fructose-bisphosphate aldolase inhibitors | purified M. tuberculosis FBA, fluorescence read-out | inhibition, % at 1 µM | AID 651616 | hit rate 78% among 5,600 | shares compounds with Mtb FBA inh; in the data active = inhibition above about 27%;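 note: 0% = vehicle wells and 100% = reference inhibitor wells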
GDH-TPI counter-2 = counter-screen for M. tuberculosis FBA inhibitors: GDH-TPI coupled enzyme inhibition. shares compounds with Mtb FBA inh. AID 652141. inhibition, % at 1 µM. hit rate 81% among 5,600. GDH-TPI coupled enzyme counterscreen, fluorescence; in the data active = inhibition above about 10%
* hit, by the source's call; ? = inconclusive; · = no result given; + = active, no number. Shown are actives, neighbours in structure and some others; about 6.6% of the full set was active somewhere. Cut-off read from the data, not from the text of the source, unless noted: active = inhibition above about 30%; inconclusive = no clear call, values can overlap the other calls; inactive = below that.

SMILES	GDH-TPI counter-1	BoNT F protease	BoNT A protease	Anthrax LF prot	Mtb FBA inh	Bead autofluor	Mtb FBA confirm	GDH-TPI counter-2
COc1ccc(-n2c(=O)cc(N3CCCCCC3)[nH]c2=O)cc1	7	0	0	-1	-1	10048	·	·
O=C(CNC(=O)Cc1ccc(Cl)cc1)NCc1ccco1	4	-2	-1	-5	-4	4125	·	·
CC1CCN(S(=O)(=O)c2cn(CC(=O)Nc3cccc(C#N)c3)cn2)CC1	17	-2	0	1	39*	5770	80*	65*
COC(=O)N/N=C/c1ccccc1OCc1ccccc1	5	-2	-1	-2	1	2366	·	·
Oc1ccccc1Cn1c(-c2ccccc2O)nc2ccccc21	4	-8	1	4	15	9647	·	·
COc1ccc(S(=O)(=O)N(C)C[C@@H]2OCCCC[C@@H](C)Oc3ccc(NS(=O)(=O)c4cccs4)cc3C(=O)N([C@H](C)CO)C[C@@H]2C)cc1	1	0	-1	-4	-1	3808	·	·
CCOC(=O)c1cnc(-n2nc(C)cc2C)nc1NC1CCCC1	-3	?	1	19	5	3914	·	·
COc1ccc(-c2oc3ccc(N4CCOCC4)cc3c2/C=C/c2ccc(OC)c(OC)c2)cc1	40*	-12	0	2	36*	2980	+	176*
COc1ccc2c3c(cccc13)N(C)N=C2C	5	-145	2	-12	-3	3414	·	·
O=C(CN(Cc1ccc(F)cc1)C(=O)CCC(=O)Nc1ccccn1)NCCc1ccccc1	7	1	0	3	-1	3721	·	·
CN[C@H]1C[C@H]2c3[nH]c4ccc(-c5ccc(OC)cc5)cc4c3CCN2C(=O)[C@H]1[C@H](C)O	1	-16	0	-3	15	4011	·	·
C=CCNC(=S)N(CC=C)C1CCS(=O)(=O)C1 (centres undefined)	9	0	0	-1	3	2475	·	·
Cc1ccc(C)c(S(=O)(=O)N2CCCC2CNC(=O)C(=O)NC2CC2)c1 (centres undefined)	-1	8	4	2	0	5041	·	·
Cc1cccn2c(=O)c3cc(C(=O)NC4CCCC4)c(=N)n(CCc4ccccc4)c3nc12	5	13	14	17	63*	4649	119*	78*
COc1ccc(-c2ccc(CCC(=O)O)n2C(C)C)cc1	13	-6	1	6	32*	8227	163*	114*
Cc1ccccc1NC(=O)Cn1nnc(S(=O)(=O)c2ccc(C(C)(C)C)cc2)c1N	9	-10	-2	-6	3	6223	·	·
CCCCCc1nnc(NC(=O)NS(=O)(=O)c2ccc(C)cc2)s1	2	-8	2	6	41*	3736	151*	121*
O=c1c2c(nc3cc(-c4cccc(F)c4)[nH]n13)CCC2	3	-6	-1	1	37*	5277	-4	-3
CCOC(=O)c1nn(-c2ccc(F)cc2)cc1O	4	-1	0	2	4	3932	·	·
Fc1cccc(CCNCc2ccccn2)c1	-8	-14	-1	-3	30*	4930	87*	82*
COc1ccc(C(C)(C)NC(=O)C2CCC(=O)N(CCCN3CCCC3=O)C2)cc1 (centres undefined)	6	1	0	4	-2	5008	·	·
COc1ccc(OC)c(/C=N/NC(=O)CC(=O)NCc2ccccc2)c1	-3	0	0	-13	29*	4435	111*	103*
Cc1cc(C)nc(Sc2ncnc3sc4c(c23)CCC4)n1	5	-5	0	-2	49*	5990	2	1
COc1ccccc1-c1cc2c(c3c1ccn3C)C1CCC2O1 (centres undefined)	·	10	10	21	73*	5495	127*	104*
COc1ccc(N2CCN(C(=O)CSc3nnc4c(C)cc5c(C)cc(C)cc5n34)CC2)cc1	7	-7	1	0	2	6079	·	·
SMILES	GDH-TPI counter-1	BoNT F protease	BoNT A protease	Anthrax LF prot	Mtb FBA inh	Bead autofluor	Mtb FBA confirm	GDH-TPI counter-2
CC(C)(C)OC(=O)NCCCCCNC(=O)c1ncn2c1c(=O)[nH]c1ccccc12	-3	-14	-1	4	87*	3482	42*	34*
COc1cc2ccccc2cc1C(=O)OCC(=O)N(CC(C)C)c1c(N)n(Cc2ccccc2)c(=O)[nH]c1=O	11	-19	-14	-3	24	?	·	·
COc1ccc(C2N(c3ccccc3)C(=O)C2(F)F)cc1OC (centres undefined)	8	1	1	-3	1	3260	·	·
Nn1c(SCC(=O)Nc2ccc3c(c2)OCCO3)nnc1-c1ccncc1	8	-12	-4	-4	-2	6751	·	·
Cc1c(NC(=O)C(C)N2C(=O)C3CCCCC3C2=O)c(=O)n(-c2ccccc2)n1C (centres undefined)	2	-4	0	2	-1	3919	·	·
Cc1ccc2nc3c(cc(C(=O)NCc4ccco4)c(=N)n3C3CCCC3)c(=O)n2c1	-1	4	2	-1	39*	5593	92*	76*
CC(=O)Nc1ccc(-c2ccnc3c2CC(C)(C(=O)NC(C)C)O3)cc1 (centres undefined)	2	-3	0	3	9	3902	·	·
CCCCn1c(N)c(N(C(=O)CSc2nnc(C)n2-c2ccccc2)C2CCCC2)c(=O)[nH]c1=O	9	-8	0	-4	0	2764	·	·
CCc1nc(-c2cc3ccc(C)cc3[nH]c2=O)no1	20	-1	0	2	30*	9970	91*	82*
COc1ccccc1Oc1coc2cc(O)ccc2c1=O	24	1	-1	-2	31*	3715	+	+
COc1cccc(C(=O)N/N=c2/oc3ccccc3cc2C(N)=O)c1	19	-6	-7	-7	-3	3576	·	·
CCOc1ccc(-c2nc(C#N)c(NCc3ccco3)o2)cc1	8	2	0	0	53*	2123	58*	50*
COc1ccc(/C=C2\SC(=O)N(CCNC(=O)C3CC4C=CC3C4)C2=O)cc1 (centres undefined)	22	2	0	-2	1	3408	·	·
Cc1cc2nc(-c3ccccc3)cc(=O)n2[nH]1	-10	?	-3	-5	47*	3746	+	+
